Data reported in PubChem BioAssay AID720700 (The Scripps Research Institute Molecular Screening Center, 2013).
Out of some 370,000 compounds screened, about 3,100 (0.84%) were called active. This excerpt belongs to a sample that is enriched for actives. Unmarked numbers belong to inactive results. No stated cut-off is given here; in the data, active means inhibition above about 9.5%; inactive means the rest.

Each compound was assayed against 1-phosphatidylinositol 4,5-bisphosphate phosphodiesterase gamma-1 (Homo sapiens) (UniProt P19174) (assay: PLC-gamma1 enzyme inhibitors, primary screen, biochemical, fluorescence, purified enzyme (AID 720700)). Details: purified PLC-gamma1, fluorogenic substrate, at 12.2 µM, hits give high values.
Sequence of 1-phosphatidylinositol 4,5-bisphosphate phosphodiesterase gamma-1 (Homo sapiens) (P19174 whole entry, looked up): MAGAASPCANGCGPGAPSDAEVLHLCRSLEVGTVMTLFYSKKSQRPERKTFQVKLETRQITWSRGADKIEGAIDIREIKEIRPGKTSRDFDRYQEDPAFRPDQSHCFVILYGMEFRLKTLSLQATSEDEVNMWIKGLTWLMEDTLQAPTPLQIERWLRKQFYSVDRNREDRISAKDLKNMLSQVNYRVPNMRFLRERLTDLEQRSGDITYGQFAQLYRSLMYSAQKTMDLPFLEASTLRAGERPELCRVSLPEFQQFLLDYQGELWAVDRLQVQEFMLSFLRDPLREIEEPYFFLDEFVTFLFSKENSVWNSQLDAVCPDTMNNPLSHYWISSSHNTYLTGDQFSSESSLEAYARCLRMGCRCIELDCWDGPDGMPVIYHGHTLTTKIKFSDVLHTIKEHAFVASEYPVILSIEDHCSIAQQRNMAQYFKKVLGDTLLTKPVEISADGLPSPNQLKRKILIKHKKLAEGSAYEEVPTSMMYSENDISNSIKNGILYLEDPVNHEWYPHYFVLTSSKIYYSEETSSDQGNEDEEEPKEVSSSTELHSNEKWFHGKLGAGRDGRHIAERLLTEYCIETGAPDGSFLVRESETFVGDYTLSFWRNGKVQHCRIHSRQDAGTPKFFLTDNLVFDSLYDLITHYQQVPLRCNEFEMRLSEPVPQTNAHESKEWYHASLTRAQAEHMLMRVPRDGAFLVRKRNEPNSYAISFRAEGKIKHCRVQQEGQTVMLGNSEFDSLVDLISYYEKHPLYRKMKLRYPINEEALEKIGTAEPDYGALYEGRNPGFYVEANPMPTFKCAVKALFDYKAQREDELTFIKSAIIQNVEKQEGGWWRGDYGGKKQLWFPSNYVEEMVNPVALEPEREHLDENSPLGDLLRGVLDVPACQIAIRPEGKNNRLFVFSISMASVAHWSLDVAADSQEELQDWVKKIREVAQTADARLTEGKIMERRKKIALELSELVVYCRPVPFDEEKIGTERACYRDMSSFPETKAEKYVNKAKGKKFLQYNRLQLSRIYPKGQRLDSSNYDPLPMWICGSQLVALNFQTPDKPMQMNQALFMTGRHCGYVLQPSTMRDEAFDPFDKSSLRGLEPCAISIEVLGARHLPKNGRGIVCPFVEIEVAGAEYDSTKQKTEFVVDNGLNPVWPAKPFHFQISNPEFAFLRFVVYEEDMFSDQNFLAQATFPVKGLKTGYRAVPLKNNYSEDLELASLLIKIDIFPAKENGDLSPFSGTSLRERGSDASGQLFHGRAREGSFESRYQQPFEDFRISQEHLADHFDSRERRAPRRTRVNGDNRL

| Structure (SMILES) | inhibition |
| --- | --- |
| C=CCN(C)CC#Cc1ccccc1 | 1.26% |
| O=C1Nc2ccccc2OC1CC(=O)N1CCCCCCC1 (stereo not given) | -0.62% |
| CC(=O)C1(C(=O)Nc2nccs2)CC(c2ccccc2C(F)(F)F)=NO1 (stereo not given) | -4.24% |
| COC(=O)CN1C(=O)C(O)=C(C(C)=O)C1c1ccc([N+](=O)[O-])cc1 (stereo not given) | 10.5% (active) |
| CCn1c(=O)n2n(c1=O)[C@@]1(C=C3CCCC[C@H]32)N=C(NC(=O)c2ccccc2)N(Cc2ccccc2)[C@H]1Cc1ccccc1 | -12.3% |
| COCCCN(C(=S)Nc1c(C)cc(C)cc1C)C(C)c1ccncc1 (stereo not given) | 12.6% (active) |
| COc1ccc(-n2c(SCC(=O)Nc3ccccc3-c3ccccc3)nnc2-c2cccnc2)cc1 | -0.54% |
| CCOc1ccccc1NC(=O)C12CC3CC(C1)CC(c1ccc(C)cc1)(C3)C2 | 0.03% |
| O=C(CSc1nc2sc3c(c2c(=O)n1-c1ccccc1)CCCC3)NN=Cc1ccc(OCc2ccccc2)cc1 | -0.49% |
| Nc1nc(NCC(=O)O)nc(N2CCCCCC2)c1[N+](=O)[O-] | 9.71% (active) |
| CN(C)S(=O)(=O)c1cccc(NC(=O)COc2ccc3ccccc3c2)c1 | 2.81% |
| O=C(CSc1ncn[nH]1)Nc1nsc(-c2ccccc2)n1 | -3.65% |
| O=C(c1cccc(N2CCCC2=O)c1)N1CCOCC1 | -4.42% |
| COCCNC(=O)C(c1ccc(O)cc1)N(C(=O)CCC(=O)Nc1nccs1)c1ccc(C)cc1 (stereo not given) | 15.2% (active) |
| Cc1ccc(NS(=O)(=O)c2ccc3c(c2)n(C)c(=O)c(=O)n3C)c(C)c1 | -0.33% |
| COCCCNC(=O)C1CC(=O)N(CCc2ccccc2)C1 (stereo not given) | 7.12% |
| COc1ccc(N2CCN(CCNS(=O)(=O)c3ccc([N+](=O)[O-])cc3)CC2)cc1 | -0.14% |
| O=C1NC[C@@H](c2ccccc2)OC(=O)[C@H](Cc2ccc(F)cc2)CC/C=C/C[C@H]1CC(=O)N(CCO)Cc1ccccc1 | -0.18% |
| CCOc1c(Br)cc(/C=C2\C(=O)N(CCC#N)N=C2C)cc1OC | 24.6% (active) |
| O=C(/C=C/c1c(Cl)cccc1Cl)NCc1ccccc1 | 3.49% |
| COCCN(C(=S)Nc1cccc(Cl)c1C)C(C)c1ccco1 (stereo not given) | 4.95% |
| COc1ccc(Cn2cc(CN3[C@@H](CC(C)C)COc4cc(Br)ccc4S3(=O)=O)nn2)cc1 | 3.87% |
| CN(C)S(=O)(=O)c1cccc(NC(=O)COC(=O)C2(c3ccccc3F)CCCC2)c1 | 11.9% (active) |
| CCOC(=O)N1CCC(c2cc(=O)n(-c3ccccc3)[nH]2)CC1 | 9.95% (active) |
| CSc1ccccc1NC(=O)Cc1ccc(Br)cc1 | 3.58% |
| CNC(=O)c1ccc(NC(=O)c2cccc(C(F)(F)F)c2)cc1 | 14.4% (active) |
| O=C(NCc1ccccc1Cl)c1ccc2c(=O)n(CC3CCCO3)c(=S)[nH]c2c1 (stereo not given) | 2.56% |
| O=C(c1ccncc1)N1CC[C@H]2[C@H](CCCN2Cc2ccc(F)cc2)C1 | 2.52% |

| Structure (SMILES) | inhibition |
| --- | --- |
| CCOc1ccccc1NC(=O)CCN1CCN(S(=O)(=O)c2ccc(OC)cc2)CC1 | 10.4% (active) |
| Cc1ccc(C)c(N2CCN(S(=O)(=O)c3c(C)[nH]c(C)c3C(=O)N3CCCC3)CC2)c1 | 17% (active) |
| Cc1ccc(-c2nc(C3CCCN(S(=O)(=O)c4ccc(Br)s4)C3)no2)cc1 (stereo not given) | 0.61% |
| COc1ccc(CSc2nnc(-c3cccc(C)c3)n2C)cc1 | 1% |
| O=[N+]([O-])c1cc(S(=O)(=O)N2CCCC2)ccc1NN=C1CCCC1 | 7.15% |
| O=C(C[C@H]1C(=O)N(c2ccc(F)c(F)c2)C[C@@H]1Cc1ccccc1)Nc1ccccc1 | 17.8% (active) |
| CCC(=O)Nc1ccc(S(=O)(=O)NCC2CCCO2)cc1 (stereo not given) | 3.4% |
| COc1ccccc1C(=O)NC1CCCCN(C(C)C)C1=O (stereo not given) | 2.47% |
| COCCCn1c(SCC(=O)Nc2ccccc2)nnc1-c1ccncc1 | -0.81% |
| CC1(C(=O)NCc2ccccc2)CSCC(=O)N1CCCN1CCOCC1 (stereo not given) | 10.3% (active) |
| CCCc1nc2oc3c(OCC)ncnc3c2c2c1COC(C)(C)C2 | 2.49% |
| Nc1[nH]c(/C=C2/CCCCC2n2[nH]c(=O)n(-c3ccccc3)c2=O)c(Cc2ccccc2)[n+]1Cc1ccccc1 (stereo not given) | -3.57% |
| O=S1(=O)c2ccc(Br)cc2OC[C@@H](Cc2ccccc2)N1Cc1cn(Cc2ccco2)nn1 | 6.61% |
| O=C(CSc1nc2ccccc2n1Cc1ccccc1)NNC(=S)Nc1ccccc1 | 3.11% |
| O=S1(=O)c2c(NCc3ccco3)cccc2Oc2ccccc2CN1Cc1cn(Cc2cccc(C(F)(F)F)c2)nn1 | -41.1% |
| Cc1ccccc1NC(=O)C1CCN(c2ncccn2)CC1 | -3.53% |
| CCn1c2ccccc2c2cc(NC(=O)CSc3nnc(-c4ccccc4)n3-c3ccc(C)cc3)ccc21 | -1.61% |
| COc1ccc(-c2cc(-c3nnc(SCC(=O)Nc4cccc5ccccc45)n3N)[nH]n2)cc1 | -0.07% |
| C=CCNc1nc(N)c([N+](=O)[O-])c(NC2CCCCC2)n1 | 4.77% |
| NC1=CC(=O)C(=O)c2cccnc21 | 11.2% (active) |
| CCOC(=O)[C@]12CCCC3=C1N(CCC3)C(=O)[C@@H](CC(=O)NCc1cccs1)C2 | -0.59% |
| C=CCSC(CC)(CC)C(N)=O | 11.9% (active) |
| COC(=O)[C@H](C(C)C)N1CCc2nnn(Cc3ccc(C)cc3)c2-c2ccccc2S1(=O)=O | 0.55% |
| O=S(=O)(c1ccccc1)N1CCC(c2nc3ccccc3o2)CC1 | -4.98% |
| O=C(Nc1ccc(Br)cc1)OCCN1C(=O)CCC12CCC(c1ccccc1)CC2 (stereo not given) | 4.23% |
| COc1ccc(-c2cc(-c3nnc(SCc4ccc([N+](=O)[O-])cc4)n3N)[nH]n2)cc1 | -0.19% |
| COc1ccc(N2CC(C(=O)NCCS(=O)(=O)N3CCN(c4ccccc4)CC3)CC2=O)cc1 (stereo not given) | 4.62% |
